# Experimental data as given in publication PMC5540273 (PLoS ONE, 2017).
# Experiments:
# Details in all cases: concentration: 1 μM,replicates: in singlicate; n = 1
# [1] = system: RPS6KA4(Kin.Dom.1-N-terminal)
# [2] = system: RPS6KA4(Kin.Dom.2-C-terminal)
# [3] = system: RPS6KA5(Kin.Dom.1-N-terminal)
# [4] = system: RPS6KA5(Kin.Dom.2-C-terminal)
# [5] = system: T1, RSK1(Kin.Dom.1-N-terminal)
# T1 construct: gene RPS6KA1
# [6] = system: T2, RSK1(Kin.Dom.2-C-terminal)
# T2 construct: gene RPS6KA1
# [7] = system: T3, RSK2(Kin.Dom.1-N-terminal)
# T3 construct: gene RPS6KA3
# [8] = system: T4, RSK2(Kin.Dom.2-C-terminal)
# T4 construct: gene RPS6KA3
# [9] = system: T5, RSK3(Kin.Dom.1-N-terminal)
# T5 construct: gene RPS6KA2
# [10] = system: T6, RSK3(Kin.Dom.2-C-terminal)
# T6 construct: gene RPS6KA2
# [11] = system: T7, RSK4(Kin.Dom.1-N-terminal)
# T7 construct: gene RPS6KA6
# [12] = system: T8, RSK4(Kin.Dom.2-C-terminal)
# T8 construct: gene RPS6KA6
# [13] = system: S6K1
# [14] = system: SBK1
# [15] = system: SGK2
# [16] = system: SGK3
# [17] = system: SGK
# [18] = system: SIK2
# [19] = system: SIK
# [20] = system: SLK
# 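Note: KINOMEscan kinase panel screen.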
Structure (SMILES),%Inh [1],%Inh [2],%Inh [3],%Inh [4],%Inh [5],%Inh [6],%Inh [7],%Inh [8],%Inh [9],%Inh [10],%Inh [11],%Inh [12],%Inh [13],%Inh [14],%Inh [15],%Inh [16],%Inh [17],%Inh [18],%Inh [19],%Inh [20]
CS(=O)(=O)Nc1ccc(-c2ccnc3[nH]ccc23)cc1 [GSK993273],0%,94.1%,0%,86%,17%,55%,35%,29%,19%,54%,27%,60%,37%,55%,13%,12%,24%,39%,9%,49%
Cc1nnc(-c2ccc3occ(-c4ccc(S(C)=O)cc4)c3n2)o1 (centres unmarked),0%,0%,9%,0%,0%,14%,0%,0%,0%,3%,0%,15%,0%,0%,0%,0%,0%,59%,4%,0%
Cn1ccc2ncnc(Oc3ccc(NC(=O)Nc4ccnc(C(F)(F)F)c4)c(Cl)c3)c21,0%,7%,3%,7%,0%,9%,0%,35%,0%,1%,0%,2%,0%,0%,10%,0%,9%,8%,4%,10%
O=C(Nc1cccc(C(F)(F)F)c1)c1cccc(Oc2ccc3nccn3n2)c1,9%,0%,8%,0%,25%,0%,10%,48%,23%,68%,23%,22%,2%,35%,15%,14%,9%,0%,0%,10%
CCOC(=O)N1CCC(n2cnc(-c3ccc(F)cc3)c2-c2ccnc(N)n2)CC1 [SB-219952],6%,7%,1%,0%,11%,32%,23%,0%,8%,36%,9%,65%,22%,0%,33%,6%,17%,0%,0%,0%
C[C@@H](Oc1cc(-n2cnc3cc(-c4ccncc4)ccc32)sc1C(N)=O)c1ccccc1Cl [GSK479719],46%,0%,9%,0%,11%,7%,42%,4%,30%,21%,25%,21%,11%,19%,5%,0%,0%,43%,11%,99.4%
O=C(Nc1n[nH]c2cc(-c3ccco3)ccc12)C1CC1 [SB-737447],0%,18%,0%,23%,16%,0%,22%,0%,18%,0%,26%,10%,4%,23%,30%,34%,47%,0%,0%,13%
Cc1cccc(-c2nc(Nc3ccncc3)c3sccc3n2)n1 [GW869641],30%,7%,19%,0%,2%,8%,41%,50%,7%,21%,41%,37%,13%,58%,11%,27%,24%,0%,7%,57%
COC(=O)c1cccc(NC(=O)NC2CCN(c3ccnc(Nc4cc(OC)c(OC)c(OC)c4)n3)C2)c1 (centres unmarked) [GSK1379767],0%,0%,0%,30%,21%,5%,7%,1%,9%,29%,0%,16%,0%,6%,0%,2%,0%,5%,0%,28%
COc1cccc(CNC(=O)NC2CCN(c3ccnc(Nc4cc(OC)c(OC)c(OC)c4)n3)C2)c1 (centres unmarked) [GSK1379765],1%,0%,0%,0%,17%,0%,7%,29%,22%,1%,7%,3%,14%,19%,4%,2%,0%,0%,0%,30%
Cc1ccc(C(=O)Nc2ccc(Oc3ccc4nc(NC(=O)C5CC5)cn4c3)c(F)c2)c(=O)n1-c1ccccc1,22%,0%,0%,0%,0%,0%,0%,37%,22%,2%,0%,0%,9%,0%,0%,0%,0%,19%,94.9%,79%
COc1cc2nccc(Nc3ccc(Oc4ccccc4)cc3)c2cc1OC.Cl [GI261656],0%,0%,0%,12%,2%,0%,0%,0%,0%,0%,0%,9%,0%,0%,0%,0%,0%,0%,0%,26%
CC(C)S(=O)(=O)N1CCN(Cc2ccc3c(c2)nc(NC(=O)c2ccsc2)n3C[C@H](O)c2ccccc2)CC1 [GW635815],29%,0%,12%,0%,96.1%,0%,91.8%,6%,93.5%,24%,54%,9%,13%,59%,0%,3%,0%,19%,0%,33%
OCCn1cc(-c2cnc3nnn(Cc4ccc5ncccc5c4)c3n2)cn1,1%,0%,0%,2%,9%,0%,0%,0%,0%,0%,0%,1%,0%,0%,0%,15%,0%,0%,0%,0%
CCNCC(Cc1ccccc1)NC(=O)c1cc(Br)c(-c2ccnc3[nH]ccc23)s1.Cl.Cl (centres unmarked) [GSK1383280],67%,21%,43%,22%,21%,18%,42%,0%,10%,1%,33%,18%,67%,70%,9%,82%,65%,0%,0%,0%
Nc1nccc(-c2ccc3c(N)n[nH]c3c2)n1 [GSK1034945],0%,81%,7%,62%,4%,32%,29%,22%,31%,1%,59%,24%,1%,25%,4%,24%,0%,0%,0%,25%
CN(c1ccc2c(c1)nc(NCc1ccc(F)cc1)n2C)c1ccnc(Nc2ccc(CS(C)(=O)=O)cc2)n1.Cl [GW813244],12%,0%,0%,4%,0%,32%,31%,0%,9%,28%,16%,0%,11%,10%,18%,0%,17%,39%,0%,61%
COc1cc2ncn(-c3cc(OCC4CCCCC4)c(C(N)=O)s3)c2cc1OC [GSK204559],7%,0%,28%,0%,8%,0%,7%,30%,22%,8%,3%,20%,0%,22%,0%,9%,0%,0%,4%,80%
Cl.Nc1n[nH]c2cc(-c3ccccn3)ccc12 [GSK2189892],15%,0%,26%,0%,29%,0%,0%,0%,0%,0%,3%,0%,0%,28%,0%,0%,0%,0%,0%,14%

Structure (SMILES),%Inh [1],%Inh [2],%Inh [3],%Inh [4],%Inh [5],%Inh [6],%Inh [7],%Inh [8],%Inh [9],%Inh [10],%Inh [11],%Inh [12],%Inh [13],%Inh [14],%Inh [15],%Inh [16],%Inh [17],%Inh [18],%Inh [19],%Inh [20]
CSc1nccc(-c2c(-c3ccc(F)cc3)ncn2CCCN2CCOCC2)n1.Cl [SB-217146],27%,0%,0%,4%,3%,17%,46%,0%,0%,18%,18%,21%,17%,6%,0%,13%,10%,0%,0%,0%
FC(F)(F)c1cc(Br)cc(Nc2nccc(-c3cnn4ncccc34)n2)c1 [GW810578],0%,0%,0%,0%,0%,0%,17%,0%,3%,9%,13%,0%,4%,0%,0%,17%,2%,0%,14%,13%
Cn1ccc2ncnc(Oc3ccc(NC(=O)Nc4cccc(C(F)(F)F)c4)c(Cl)c3)c21,2%,0%,0%,2%,0%,86%,13%,16%,0%,27%,0%,41%,2%,0%,0%,0%,0%,9%,10%,63%
CCn1c(-c2nonc2N)nc2cncc(CNC3CCNCC3)c21.Cl [SB-747651],44%,6%,78%,0%,21%,0%,16%,6%,7%,9%,10%,25%,60%,25%,7%,43%,0%,0%,0%,9%
CN1CCN(CCNc2nc3cc(Oc4ccc(NC(=O)Nc5cc(C(F)(F)F)ccc5F)cc4)ccc3[nH]2)CC1.Cl.Cl [GW768504],5%,0%,0%,1%,7%,28%,0%,0%,0%,8%,0%,0%,0%,0%,0%,0%,0%,0%,0%,7%
Cn1ccc2ncnc(Oc3ccc(NC(=O)Nc4cc(C(C)(C)C)on4)c(Cl)c3)c21,0%,13%,0%,6%,0%,17%,16%,1%,0%,8%,26%,18%,6%,13%,24%,0%,10%,4%,11%,97.7%
CN(c1cccc(CNc2nc(Nc3ccc4c(c3)CC(=O)N4)ncc2C(F)(F)F)c1)S(C)(=O)=O,48%,3%,12%,20%,67%,13%,87%,23%,78%,27%,77%,54%,42%,48%,0%,2%,31%,56%,25%,33%
C[C@@H]1CCN(C(=O)N2CCCC2)C[C@@H]1N(C)c1ncnc2[nH]ccc12,0%,2%,0%,0%,0%,14%,10%,0%,0%,22%,18%,31%,2%,19%,3%,27%,0%,6%,11%,21%
CCCC(=O)Nc1n[nH]c2ncccc12 [SB-601436],3%,3%,0%,0%,0%,0%,19%,0%,0%,0%,0%,0%,0%,2%,17%,10%,7%,0%,0%,0%
COc1cc2c(Nc3ccc(NC(=O)c4ccccc4)cc3)ncnc2cc1OCCCN1CCOCC1 [GSK301329],20%,0%,0%,0%,11%,0%,0%,1%,0%,0%,0%,0%,24%,14%,2%,1%,0%,4%,2%,58%
N#Cc1cccc(C(=O)NC2CCN(c3ccnc(Nc4ccc(F)cc4)n3)C2)c1 (centres unmarked) [GSK1379708],0%,0%,0%,0%,15%,0%,0%,0%,0%,0%,0%,0%,1%,2%,5%,0%,0%,0%,7%,16%
Cc1ccc(CC(=O)N2CCc3cc(-c4cn(C)c5ncnc(N)c45)ccc32)cc1 [GSK2634758],16%,0%,3%,0%,9%,4%,0%,4%,7%,0%,0%,15%,5%,7%,0%,4%,0%,0%,32%,59%
CCN1CCN(CCCC(=O)Nc2n[nH]c3nc(-c4ccc(O)cc4)c(Br)cc23)CC1 [SB-731579],5%,98.5%,4%,0%,0%,0%,13%,0%,0%,30%,20%,0%,0%,10%,0%,0%,0%,0%,0%,78%
Cl.c1ccc(Oc2ccc(Nc3ccnc4cc(-c5ccc(CN6CCNCC6)o5)ccc34)cc2)nc1 [GW567142],0%,0%,0%,14%,2%,16%,0%,0%,0%,9%,0%,22%,0%,0%,0%,0%,22%,65%,97.4%,19%
Cn1cc(-c2cccc3c(N)c(C(N)=O)nnc23)cn1,53%,30%,21%,13%,0%,0%,23%,44%,21%,0%,22%,3%,22%,19%,45%,64%,78%,17%,24%,0%
C[C@@H]1CNc2c(sc3ccc4nc(-c5ccncc5)ccc4c23)C(=O)N1,33%,98.7%,0%,0%,0%,0%,4%,0%,10%,33%,38%,21%,0%,30%,0%,18%,0%,0%,5%,1%
CC(=O)c1c(-c2ccncc2)[nH]c(-c2ccncc2)c1C [GW493036],34%,0%,0%,61%,26%,0%,0%,0%,0%,7%,0%,4%,6%,10%,11%,9%,0%,0%,0%,0%
Cc1ccc(Nc2ccnc(Nc3ccc4c(c3)CS(=O)(=O)C4)n2)cc1O.Cl [GW579362],15%,0%,0%,18%,20%,7%,0%,55%,47%,11%,0%,35%,1%,55%,0%,9%,0%,60%,58%,99.2%
